# Experimental data: PubChem BioAssay AID588819 (The Scripps Research Institute Molecular Screening Center, 2011)
# The whole screen tested about 360,000 compounds, of which about 320 (0.089%) were called active. The full list was thinned out, with actives kept by preference. Values without a mark were called inactive. Rule as the data show it: active = activation above about 19% (passing the limit was not always enough); inactive = the rest.
# Biological target: Muscarinic acetylcholine receptor M1 (Homo sapiens) (UniProt P11229)
# Assay: human M1 muscarinic receptor positive allosteric modulators, primary screen, CHO-K1 cells, Fluo-8 calcium fluorescence, 1536-well (AID 588819)
# Details: CHO-K1 hM1, Fluo-8 calcium fluorescence, ACh EC20; at 3 µM; active compounds read high; 0% = ACh EC20, 100% = maximal ACh
# Sequence of Muscarinic acetylcholine receptor M1 (Homo sapiens) (P11229 whole entry, looked up): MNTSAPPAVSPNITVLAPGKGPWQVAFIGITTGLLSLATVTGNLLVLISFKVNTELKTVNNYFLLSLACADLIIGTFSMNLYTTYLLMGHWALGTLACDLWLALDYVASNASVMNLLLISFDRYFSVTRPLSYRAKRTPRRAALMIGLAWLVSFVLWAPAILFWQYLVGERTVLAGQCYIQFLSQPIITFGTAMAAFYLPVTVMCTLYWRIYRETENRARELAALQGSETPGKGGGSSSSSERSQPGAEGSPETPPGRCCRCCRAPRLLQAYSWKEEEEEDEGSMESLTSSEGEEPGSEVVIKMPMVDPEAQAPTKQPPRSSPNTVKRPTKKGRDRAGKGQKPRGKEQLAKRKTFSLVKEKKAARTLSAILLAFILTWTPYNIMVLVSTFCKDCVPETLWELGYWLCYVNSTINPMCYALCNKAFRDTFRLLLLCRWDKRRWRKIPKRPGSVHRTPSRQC
row,Compound,activation
1,CC(Oc1ccccc1F)C(=O)NN (stereo unspecified),1.45%
2,O=C(NCc1ccc(Cl)cc1)c1cc(=O)nc2sc(-c3ccccc3)nn12,-4.02%
3,O=C(N/N=C/C=C/c1ccco1)c1cccs1,8.09%
4,CCOC(=O)N1CCN(C(=O)C2CC(c3ccc(F)cc3)=NO2)CC1 (stereo unspecified),-1.27%
5,Cc1ccc(-c2noc(C3CCCN(C(=O)c4cccc(Cl)c4)C3)n2)o1 (stereo unspecified),28.6% (active)
6,O=C(Cc1ccc(NC(=O)C2CCCN(C(=O)C3CCCCC3)C2)cc1)Nc1cccc(C(=O)N2CCCCC2)c1 (stereo unspecified),3.87%
7,CCCn1nc(C(=O)OCc2nc(N)nc(Nc3ccccc3C)n2)c2ccccc2c1=O,11.4%
8,Cc1ccc(CN2CCN(c3ccccc3Cl)CC2)o1,5.74%
9,CN(C)CCN(Cc1ccccc1)S(=O)(=O)c1csc(C(N)=O)c1,10.5%
10,CCN(CC)C(=O)CSc1ncnc2c1cnn2-c1ccccc1,1.79%
11,COc1ccc(CNC(=O)COC(=O)CCS(=O)(=O)c2ccc(C)cc2)cc1OC,4.46%
12,CC(C)N1CCC(N2CCN(Cc3cccnc3)CC2CCO)CC1 (stereo unspecified),7.42%
13,Cc1nc2ccc(NC(=O)c3cccc(S(=O)(=O)N4CCOCC4)c3)cc2s1,3.59%
14,C/C(=N/NC(=O)c1ccn(C)n1)c1ccncc1,33.2% (active)
15,Cc1n[nH]c(C)c1S(=O)(=O)N1CCCC(C(=O)Nc2ccc(Br)cc2)C1 (stereo unspecified),3.06%
16,O=C(Nc1ccccc1C(=O)NCCCn1ccnc1)c1ccc(Cl)cc1Cl,7.21%
17,CCOc1ccc(S(=O)(=O)N2CCN(C(=O)c3oc4ccccc4c3C)CC2)cc1,24.4% (active)
18,CCCC(=O)Nc1nnc(-c2ccccc2)o1,28.9% (active)
19,Cc1ccc(-n2c(CNc3ccc(F)cc3)nnc2SCC(=O)N2CCOCC2)cc1,7.13%
20,Oc1cccc(C2c3[nH]c4ccccc4c3CCN2Cc2cnn(-c3ccccc3)c2)c1 (stereo unspecified),-6.09%
21,CC(=O)c1ccc(S(=O)(=O)Nc2ccc(-c3ccc4nncn4n3)cc2)cc1,7.59%
22,COC(=O)C1=C(C)N(C(C)c2ccccc2)C(=O)/C1=C\c1ccco1 (stereo unspecified),3.44%
23,CCCn1c(=O)c2c(C(F)(F)F)cc(-c3cccs3)nc2n(CCC)c1=O,1.78%
24,Cc1ccc(NC(=O)Cn2cccc2C2=NC(c3ccccc3)CO2)c(C)c1 (stereo unspecified),6.3%
25,Cc1ccc2oc(=O)c3cnn(CC(=O)N4CCN(c5ccccn5)CC4)c3c2c1,-8.22%
26,CCc1cccc(C)c1NS(=O)(=O)c1c(C)nc2sccn2c1=O,4.98%
